Measurements: PubChem BioAssay (EPA / NIEHS)
Results filed as inconclusive are left out. Active and inactive are the calls of the source. The calls were made as follows: active = hit-call score of the fitted dose curve at least 0.9, where 1 is the maximum; inconclusive = response in the unintended direction; inactive = score below 0.9.

Assay: CCTE_Mundy_HCI_iCellGluta_NOG_NeuronCount: CCTE's Neurite Outgrowth Assay in iCellGluta cells for Neuron Count, Mundy Lab (AID 2284340);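 also: cells fixed about 48 h after compound addition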
Protocol: CCTE_Mundy_HCI_iCellGluta_NOG is a multiplexed, cell-based-readout assay that uses iCell GlutaNeurons from FUJIFILM Cellular Dynamics, Inc. (FCDI), human glutamatergic enriched neurons derived from induced pluripotent stem (iPS) cells, with measurements taken at 50.33 hours after chemical dosing in a microplate: 96-well plate.CCTE_Mundy_HCI_iCellGluta_NOG_NeuronCount is one of four components of the CCTE_Mundy_HCI_iCellGluta_NOG assay. It measures cell viability related to number of neurons using High Content Imaging of fluorescently labelled markers.Data from the assay component CCTE_Mundy_HCI_iCellGluta_NOG_NeuronCount was analyzed at the endpoint CCTE_Mundy_HCI_iCellGluta_NOG_NeuronCount in the positive analysis fitting direction relative to DMSO as the negative control and baseline of activity. Using a type of viability reporter, loss-of-signal activity can be used to understand developmental effects.
Exposure starts 2 hours post-plating by adding 10 ul of the working solution to 90 ul of media in the wells for a 1/10 dilution. Forty-eight hours after chemical treatment cells are fixed by direct addition of 100 ul of warm (37C) Dulbecco's phosphate buffered saline (DPBS) fixative solution containing 8% paraformaldehyde, 8% sucrose, and 0.1% of 3 mg/ml Hoechst 33342 into each well. Primary antibodies are prepared by dilution in Immunocytochemical Staining Buffer (ISB), 10X Dulbecco's PBS, 0.1% Saponin, 5% Bovine Serum Albumin, 0.5% NaN3 (Sodium Azide) and betaIII-tubulin (rabbit anti-betaIII-tubulin, 1:800) followed by Alexa Fluor-488 secondary (1:500) to label neuronal cell bodies and neurites. A Cellomics ArrayScan VTi HCS Reader is used for automated image acquisition and analysis of neurite outgrowth.

Row | Compound | outcome | AC50
1 | CC1(C)[C@H](C=C(Cl)Cl)[C@@H]1C(=O)O[C@@H](C#N)c1cccc(Oc2ccccc2)c1 | inactive | 
2 | CC1(C)C(C=C(Cl)Cl)C1C(=O)O[C@H](C#N)c1cccc(Oc2ccccc2)c1 (some centres not stated) | inactive | 
3 | [Cd+2].[Cl-].[Cl-] |  | 15 µM (active)
4 | CCOP(=S)(OCC)SCS(=O)C(C)(C)C (configuration not stated) | inactive | 
5 | CNC(=N[N+](=O)[O-])NCC1CCOC1 (configuration not stated) | inactive | 
6 | CCOP(=O)(OCC)OC(Cl)C(Cl)(Cl)Cl (configuration not stated) | inactive | 
7 | CC1(C)[C@@H](C=C(Cl)Cl)[C@@H]1C(=O)O[C@@H](C#N)c1ccc(F)c(Oc2ccccc2)c1 | inactive | 
8 | CC1(C)C(C=C(Cl)c2ccc(Cl)cc2)C1C(=O)OC(C#N)c1ccc(F)c(Oc2ccccc2)c1 (configuration not stated) | inactive | 
9 | CC1(C)[C@H](C=C(Cl)Cl)[C@H]1C(=O)OCc1c(F)c(F)cc(F)c1F |  | 21.7 µM (active)
10 | COP(=O)(OC)SCN1C(=O)c2ccccc2C1=O | inactive | 
11 | Cn1nc(C(F)(F)F)c(CS(=O)(=O)C2=NOC(C)(C)C2)c1OC(F)F | inactive | 
12 | CCOP(=O)(OCC)SCSC(C)(C)C | inactive | 
13 | CCOP(=O)(Oc1cnc(C(C)(C)C)nc1)OC(C)C (configuration not stated) | inactive | 
14 | [CH3][Hg][Cl] |  | 0.0806 µM (active)
15 | CC(=O)[O-].[Tl+] |  | 31.3 µM (active)
16 | C#CCN(C)[C@H](C)Cc1ccccc1 | inactive | 
17 | CCOP(=O)(OCC)SCSCC | inactive | 
